The list is not random: actives were taken first. Their share in the collection is about 2.5%.
PKA-R2B activ – activators of PKA-R2B holoenzyme, primary screen, biochemical, fluorescence polarization, Cy5-IP20, human; activation, % at 11.4 µM; AID 504700, 2011; PKA-R2B holoenzyme dissociation; R2B truncated from residue 108, S112A mutant; 0% DMSO only, 100% 113 µM cGMP; actives 0.079% (n = 340,000);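 active means activation above a cutoff set at the mean over all compounds plus 3 SD, cut at about 18% in these data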;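 further: higher means more holoenzyme dissociation and a rise in polarization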
CHT block – inhibitors of human choline transporter CHT. High affinity choline transporter 1 (Homo sapiens), Q9GZV3. CHT-expressing cells, membrane potential dye, choline response; active compounds read low. B-score at 10 µM. actives 0.86% (n = 310,000). AID 488975, 2010;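 active means B-score over 3 SD under the library average, and starting fluorescence ratio not unusually high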;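 further: choline stimulus applied at its EC90 after an EC20 pre-addition; B-score computed on integrated fluorescence ratio after choline addition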
ANO1 activ – TMEM16A chloride channel activators or potentiators, primary screen, cell-based, HTS; Anoctamin-1 (Mus musculus), Q8BHY3; HEK293 TMEM16A/YFP-H148Q/I152L, iodide quench fluorescence; active compounds read low; B-score at 10 µM; actives 0.3% (n = 340,000);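 active means fluorescence-ratio B-score plate-corrected deviation score at least 3 library SD below zero, with starting fluorescence score within 5 deviations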;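 further: channel opened by trigger with iodide after compound preincubation; score built on the fluorescence ratio of max minus min over baseline; more negative score means more quench and so TMEM16A activation or potentiation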
Target sequence (Q8BHY3 whole entry, looked up): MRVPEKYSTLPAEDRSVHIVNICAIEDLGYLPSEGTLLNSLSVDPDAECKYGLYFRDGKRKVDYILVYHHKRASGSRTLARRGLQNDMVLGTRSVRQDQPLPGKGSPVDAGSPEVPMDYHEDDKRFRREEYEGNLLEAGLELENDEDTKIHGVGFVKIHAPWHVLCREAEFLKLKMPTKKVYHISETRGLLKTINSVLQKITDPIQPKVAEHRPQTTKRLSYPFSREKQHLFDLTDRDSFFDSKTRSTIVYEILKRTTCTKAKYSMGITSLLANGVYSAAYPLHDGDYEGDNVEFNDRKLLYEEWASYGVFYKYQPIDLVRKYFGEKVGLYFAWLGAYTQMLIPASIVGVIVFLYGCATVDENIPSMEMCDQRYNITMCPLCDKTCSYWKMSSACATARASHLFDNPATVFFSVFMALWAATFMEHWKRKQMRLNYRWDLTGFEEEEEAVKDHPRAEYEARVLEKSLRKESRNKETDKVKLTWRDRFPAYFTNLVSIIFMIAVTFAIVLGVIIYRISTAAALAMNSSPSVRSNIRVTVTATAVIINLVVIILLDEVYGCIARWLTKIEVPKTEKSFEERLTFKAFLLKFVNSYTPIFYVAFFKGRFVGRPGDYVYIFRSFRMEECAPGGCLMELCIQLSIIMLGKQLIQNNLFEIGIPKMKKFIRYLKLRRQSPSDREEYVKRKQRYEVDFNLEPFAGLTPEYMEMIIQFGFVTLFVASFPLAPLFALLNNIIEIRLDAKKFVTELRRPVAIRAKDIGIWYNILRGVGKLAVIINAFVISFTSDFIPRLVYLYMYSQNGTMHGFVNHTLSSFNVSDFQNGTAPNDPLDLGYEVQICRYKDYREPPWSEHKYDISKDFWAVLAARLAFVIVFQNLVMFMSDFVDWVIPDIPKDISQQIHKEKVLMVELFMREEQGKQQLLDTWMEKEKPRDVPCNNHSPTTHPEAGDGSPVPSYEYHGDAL
PKA-R1A act – activators of PKA-R1A holoenzyme, primary screen, biochemical, fluorescence polarization, Cy5-IP20, bovine R1A, mouse PKAc; PKA-R1A dissociation; scaled: DMSO 0%, 113 µM cGMP 100%; activation, % at 11.4 µM; actives 0.083% (n = 340,000); AID 504707, 2011;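 active means percent activation above the mean of all tested compounds plus 3 SD, cut at about 19% in these data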;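 further: higher means more PKAc released from R1A so a rise in polarization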
CHT PAM – CHT positive allosteric modulators, primary screen, cell-based, membrane potential dye, choline EC20; High affinity choline transporter 1 (Homo sapiens), Q9GZV3; CHT-expressing cells; active compounds read high; LV-AA mutant CHT in HEK293 cells; B-score at 10 µM; actives 0.49% (n = 310,000); AID 488977, 2010;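 active means initial fluorescence not abnormally high and integrated response B-score, plate-corrected, over 3 SD above library mean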
TMEM16A inh – TMEM16A chloride channel inhibitors, primary screen, cell-based, HTS | Anoctamin-1 (Mus musculus), Q8BHY3 | HEK293 TMEM16A/YFP iodide influx fluorescence, ionomycin | normalized B-score (activity score, 25-100; higher = stronger inhibition) at 10 µM | actives 1.2% (n = 310,000) | AID 588511, 2011;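 active means ratio plate-corrected score three or more library SD toward inhibition, starting fluorescence score within five deviations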;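 further: score derived from kinetic fluorescence span divided by baseline fluorescence per well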
TMEM16A reconf – TMEM16A chloride channel inhibitors, confirmation, cell-based, re-confirmation; shares compounds with TMEM16A inh; HEK293 TMEM16A/YFP-H148Q, iodide quench fluorescence; ionomycin added to raise cell calcium; inhibition, % at 10 µM; actives 39% (n = 2,300);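 active means mean duplicate percent inhibition, scaled so buffer wells are 0 and the reference blocker 100, over three buffer SD above buffer mean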
HEK293 Ca mobil – calcium mobilization in TMEM16A/YFP HEK293 cells, confirmation, counter-screen for TMEM16A inhibitor project; shares compounds with TMEM16A inh; actives 2% (n = 2,300); AID 652231, 2013; Fluo4 calcium mobilization; calcium response (% of ionomycin), % at 10 µM;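 active means duplicate-averaged calcium signal over 20% of the ionomycin maximum, relative to buffer baseline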;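 further: each well's signal is peak minus trough fluorescence divided by its pre-addition baseline; 0% = buffer wells and 100% = ionomycin wells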
Parental YFP cnt – iodide YFP quench changes in parental YFP-HEK293, counter-screen for TMEM16A inhibitor project, cell-based; 2,300 tested, under 10 active; ionomycin; YFP ratio F(max-min)/F0 at 10 µM; shares compounds with TMEM16A inh;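 active means yellow fluorescent protein signal ratio exceeding the buffer control mean by over 5 SD of those controls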;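 further: ratio is mean of duplicate wells from kinetic YFP trace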
ClC-1 inh – ClC-1 chloride channel inhibition, selectivity assay for TMEM16A inhibitor project, cell-based, voltage-dependent ClC-1; shares compounds with TMEM16A inh; CHO ClC-1-YFP, iodide influx fluorescence quench; iodide control reads 0, buffer control 100; ratio percent, % at 10 µM; 2,300 tested, under 10 active; AID 652236, 2013;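 active means duplicate-mean ratio percent above the mean of iodide-only control wells, which defines zero, plus 5 of their SD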;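 further: higher percent means stronger block of ClC-1 iodide influx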
Active calls of the source: *; i = inactive; x = no result shown.

SMILES	PKA-R2B activ	CHT block	ANO1 activ	PKA-R1A act	CHT PAM	TMEM16A inh	TMEM16A reconf	HEK293 Ca mobil	Parental YFP cnt	ClC-1 inh
COc1ccccc1NC(=O)N1CCN(c2cccc(C(F)(F)F)c2)CC1	-5.9	i	i	-10.2	i	i	x	x	x	x
C=CCn1c(C)cc(C(=O)CSc2nc3ccccc3[nH]2)c1C	9.3	i	i	6.0	i	25*	43.0%*	i	-0.967	-20.0
COc1ccc(O)c(C(=O)c2coc(=N)c(C(=O)Nc3ccc(SC(F)F)cc3)c2)c1	-1.7	i	i	-2.4	i	i	i	i	-1.11	-57.5
Cc1ccc(N(C(=O)c2csnn2)C(C(=O)NC2CCCCC2)c2cccnc2)cc1 (configuration not stated)	-8.3	i	i	-7.8	i	i	x	x	x	x
O=C(O)CSc1nc2c(cnn2-c2ccccc2)c(=O)n1-c1ccc(Br)cc1	12.9	i	i	5.0	i	i	x	x	x	x
Cc1ccc(C2=NN(C(=O)CCl)C(c3ccco3)C2)o1 (configuration not stated)	3.4	x	i	3.3	x	x	x	x	x	x
O=C(CCc1cnccn1)NC1CCCc2c1cnn2-c1ccc(F)cc1F (configuration not stated)	-9.1	i	i	0.6	i	i	x	x	x	x
Cc1ccc(NCC(=O)Nc2cccc(F)c2)cc1S(=O)(=O)N1CCCCCC1	-3.4	i	i	-11.1	i	100*	34.0%*	i	-0.944	-11.5
COc1ccc(S(=O)(=O)N(C)C)cc1NC(=O)CN1C(=O)NC2(CCCC2)C1=O	-0.2	i	i	-9.1	i	i	x	x	x	x
O=C(CCC1CCCC1)c1c(O)c2ccccc2oc1=O	6.1	i	i	-2.0	i	100*	34.0%*	58.5%*	-0.94	-37.5
CC(C)=CC(O)C/C(C)=C/COc1ccc2ccc(=O)oc2c1 (configuration not stated)	-3.6	i	i	13.9	i	i	x	x	x	x
O=C(O)CCNS(=O)(=O)c1ccc2ccccc2c1	-1.5	i	i	9.8	i	100*	i	i	-0.94	-4.5
CC(=O)Nc1ccc(S(=O)(=O)N2CCN(CCCOc3ccccc3Cl)CC2)cc1	-9.1	i	i	-11.2	i	25*	i	i	-1.1	-5.5
O=C(O)c1ccc(N=Nc2c(O)[nH]c3ccc(Br)cc23)cc1	5.2	i	i	-12.4	i	i	17.0%*	i	-0.765	-7.5
CCOC(=O)c1cnc2sc3c(n2c1=O)CCCC3	-6.7	i	i	-11.9	i	100*	i	i	-1.12	-8.0
CCCOc1ccc(-c2nnn(CC(=O)c3ccc4c(c3)OCCO4)n2)cc1	11.3	i	i	-4.1	i	100*	17.0%*	i	-0.962	-21.5
CCCCCCCCCCOC(=O)Cn1c(COc2ccccc2)[n+](C)c2ccccc21	3.3	i	i	-7.7	i	i	x	x	x	x
CCOC(=O)c1ccc(CC2S/C(=C(\C#N)C(C)=O)NC2=O)cc1 (configuration not stated)	-8.5	i	i	-8.5	i	i	x	x	x	x
O=C(COC(=O)c1ccc(O)cc1)Nc1cccc(S(=O)(=O)N2CCCCC2)c1	-5.4	i	i	6.1	i	25*	i	i	-1.06	-20.5
CCC1(c2ccccc2)SCC(c2ccccc2)=NC1=O (configuration not stated)	-4.5	x	i	0.4	x	x	x	x	x	x
CCCn1nc(C(=O)Nc2ccc3c(c2)OCCO3)c2ccccc2c1=O	7.8	x	i	-8.2	x	x	x	x	x	x
COc1cccc(CN(C)C(=O)COc2ccc(C(=O)c3ccc(Cl)cc3)cc2)c1OC	-7.9	i	i	-5.4	i	100*	26.0%*	i	-0.995	-17.0
CCCCSc1oc(-c2ccco2)nc1S(=O)(=O)c1ccccc1	-7.6	i	i	-4.2	i	25*	i	i	-0.739	-9.0
O=C1C(NS(=O)(=O)c2cccs2)=C(N2CCN(c3cccc(C(F)(F)F)c3)CC2)C(=O)c2ccccc21	3.2	i	i	-5.4	i	i	x	x	x	x
O=S(=O)(NCC(c1ccco1)N1CCc2ccccc2C1)c1ccc(F)cc1 (configuration not stated)	-0.9	i	i	-8.1	i	25*	36.5%*	i	-0.934	-27.5
CCOC(=O)C1CCN(S(=O)(=O)c2ccccc2)CC1	-7.9	i	i	-2.7	i	i	x	x	x	x
COc1ccc(C(=O)NNC(=O)COc2ccc(Cl)cc2)c(OC)c1	-3.0	i	i	0.7	i	i	x	x	x	x
Cc1ccc(NS(=O)(=O)c2ccc(C(=O)N3CC(C)CC(C)C3)cc2)cc1 (configuration not stated)	-19.0	i	-17.3*	0.9	10.4*	100*	79.5%*	40.0%*	-1.06	-7.0
COc1ccc(-c2nc3cc(NC(=O)Cc4ccc(OC)c(OC)c4)ccc3o2)cc1	-5.0	i	i	-2.8	i	100*	i	i	-0.951	-7.5
C#CNC(=O)C1(CC=C)CCNCC1	-2.6	i	i	-3.4	i	i	x	x	x	x

High-throughput results (PubChem)
